Assay outcomes deposited in PubChem BioAssay by National Center for Advancing Translational Sciences (NCATS).
PK Bst: pyruvate kinase (B. stearothermophilus) modulation | purified pyruvate kinase, luminescence ATP production; ribose 5-phosphate activator present at AC10 | Potency, µM | hit rate 1.2% among 51,000; in the data active = potency below about 11 µM; inconclusive = mostly about 12 µM to 25 µM;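 the screen sought inhibitors and activators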;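 also: scaled between full activation by ribose 5 phosphate and full inhibition by luteolin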
Luciferase inh: blocks Photinus pyralis firefly luciferase activity. P08659. purified firefly luciferase, luminescence, 8 min. Potency, µM (top dose mostly 57.1 µM), for the others: at the highest dose activity change, negative = inhibition, hits mostly inhibitors. hit rate 2.2% among 72,000. AID 411; active = well fitted inhibition curve with a large enough effect; inconclusive = small, poorly fitted or top-dose-only effect; also: nearly all actives have a fitted effect of over 40% in size
Target sequence (P08659 whole entry, looked up): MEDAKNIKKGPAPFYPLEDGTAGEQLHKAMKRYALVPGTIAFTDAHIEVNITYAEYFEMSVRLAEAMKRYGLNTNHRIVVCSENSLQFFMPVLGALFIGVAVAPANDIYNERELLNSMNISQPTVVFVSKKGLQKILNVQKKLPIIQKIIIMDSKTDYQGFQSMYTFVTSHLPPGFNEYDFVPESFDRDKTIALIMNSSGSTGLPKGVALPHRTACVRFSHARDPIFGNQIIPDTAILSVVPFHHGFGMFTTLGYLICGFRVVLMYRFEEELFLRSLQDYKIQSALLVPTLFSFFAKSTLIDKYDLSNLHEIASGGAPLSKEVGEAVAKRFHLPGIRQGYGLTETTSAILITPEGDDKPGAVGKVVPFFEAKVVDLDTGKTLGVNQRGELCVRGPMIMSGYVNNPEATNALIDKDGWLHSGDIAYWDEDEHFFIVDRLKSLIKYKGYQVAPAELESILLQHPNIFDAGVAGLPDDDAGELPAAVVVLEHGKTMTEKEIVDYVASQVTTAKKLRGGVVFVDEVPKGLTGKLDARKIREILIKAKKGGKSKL
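Here, luciferase activity is measured as luminescence following an 8 min room-temperature reaction at 10 uM ATP, pH 7.2. Every library sample is titrated.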
Numbers without * were called inactive; i = inactive; ? = inconclusive; · = no result given; [ ] = dose if it differs, or a comment. A selection: hits, their analogues and other compounds. The true share with any hit is near 2.5%. Unless noted, % is scaled to controls: 0 for no effect and ±100 for the full control effect; potency is read from the fitted curve at half-maximal effect.

SMILES	PK Bst	Luciferase inh
COc1ccc(-c2ccc(-c3nnn(CC(=O)N4CCOCC4)n3)cc2)cc1	2.6*	1.6µM*
O=C(O)CCCNc1cc(N2CCC3(CC2)OCCO3)c2noc3c2c1C(=O)c1ccccc1-3	i	25µM*
Cc1occc1-c1nc(-c2ccccn2)no1	·	13µM*
CCOC(=O)Nc1ccc2c(c1)N(C(=O)CN(CC)CC)c1ccccc1C=C2	>57	2%
O=C(NC1CCCCC1)C(c1ccco1)N(Cc1cccnc1)C(=O)C1COc2ccccc2O1 (centres undefined)	>57	0%
Cc1cccn2cc(CNc3ccccc3)nc12	>57	-18%
CCN(CC)c1ccc(-c2nn3c(-c4cccnc4)nnc3s2)cc1	5.2*	-3%[25.5 µM]
C=CCNc1oc(-c2ccc(OCC)cc2)nc1C#N	5.3*	-2%
COc1cc(C(=O)Nc2cc(C)c(OCC(=O)N3CCOCC3)c(C)c2)cc(OC)c1OC	·	-1%
O=C(O)CCCC(=O)Nc1cccc(-c2nc3ccccc3[nH]2)c1	·	20µM*
Nc1n[nH]c(-c2ccc(F)cc2)n1	·	1%
CC(=O)Nc1ccc(NC(=O)c2ccco2)cc1	·	-9%
COc1cc(-c2cc(C(=O)N3CCN(c4ccccn4)CC3)c3ccccc3n2)cc(OC)c1OC	>57	0%
CCCn1c(NC(=O)c2ccc(C)cc2)nc2ccccc21	>57	-1%
O=c1[nH]c(Cc2ccccc2)nc2c1oc1ccccc12	>57	2%
O=C(c1ccco1)N1CCN(c2ncnc3c2[nH]c2ccccc23)CC1	i	0%[25.5 µM]
COc1ccc(N2CCN(S(=O)(=O)c3cccc(C(F)(F)F)c3)CC2)cc1	>57	0%
CCOc1ccc(C2CC(c3ccc(Br)cc3)Nc3nc(N)nn32)cc1 (centres undefined)	>57	-1%
O=C(CCCc1ccccc1)N1CCc2ccccc21	·	13µM*
O=C(COC(=O)c1cccc(S(=O)(=O)N2CCc3ccccc32)c1)NC1CCS(=O)(=O)C1 (centres undefined)	>57	-4%
O=C(Nc1ccccc1)N1CCn2c1nc1ccccc12	9.7*	-9%
O=C(O)C1CC(c2cccc(Br)c2)=NO1 (centres undefined)	>57	1%
CC(C)NC(=O)CSCc1ccccc1Cl	·	2%
O=C(CSc1nnc(CN2CCCCCC2=O)n1-c1ccccn1)NCC(F)(F)F	>57	5%
Cc1cc(Cl)c(S(=O)(=O)Nc2ccccn2)cc1OCC(N)=O	>57	1%
SMILES	PK Bst	Luciferase inh
COc1ccc(-c2nc3nc(C)c(Cc4ccccc4)c(=O)n3[nH]2)cc1	>57	-6%
Cc1nn(-c2nc3ccccc3s2)c(N)c1-c1ccccc1	1.6*	4µM*
O=C(COc1ccc(Cl)cc1Cl)Nc1ccc(Cl)cn1	·	1.3µM*
COc1cccc(-c2nn(-c3ccccc3)cc2C(=O)NCC(=O)O)c1	·	20µM*
O=C(Nc1nncs1)c1ccc(Br)c(S(=O)(=O)N2CCCC2)c1	>57	0%
CC(C)(C)c1ccc(-c2noc(CCC(N)=O)n2)cc1	i	13µM*
CCn1c(=O)cc(SCC(=O)N2CCN(C3CCCCC3)CC2)c2ccccc21	>57	-1%
Cc1nn(-c2nc3ccccc3s2)c(N)c1Sc1ccc(F)cc1	>57	1%
COc1cc(C(=O)N(Cc2ccco2)Cc2cc3ccccc3[nH]c2=O)cc(OC)c1OC	>57	1%
CCN1/C(=C/C(C)=O)Sc2ccc(OC)cc21	>11	-7%
CCS(=O)(=O)Nc1ccc(C(=O)CC2(O)C(=O)Nc3ccccc32)cc1 (centres undefined)	>57	4%
O=C(c1cc2c(s1)-c1ccccc1OC2)N1CCCC1	·	13µM*
CCOC(=O)c1ccccc1NC(=O)C(C)Oc1ccccc1 (centres undefined)	·	-1%
Nc1ccc(C23CC4CC(CC(O)(C4)C2)C3)cc1	9.1*	-22%
CCc1nnc(NC(=O)Nc2ccc(OC)cc2)s1	>57	-18%
CS(=O)(=O)Nc1ccc(C(=O)NCCSCc2ccco2)cc1	>57	-1%
COc1ccc(NC(=O)Nc2ccc(N(C)C)cc2)cc1	·	13µM*
CCCCn1c(Cl)nc2c1c(=O)n(C)c(=O)n2C	>57	-1%
Nc1ccc2oc(CCc3ccccc3)nc2c1	·	-28%
Cc1cc(=O)[nH]c(SC/C=C/c2ccccc2)n1	>57	-1%
NC(=O)C1CCN(c2oc(-c3ccccc3F)nc2S(=O)(=O)c2ccc(Cl)cc2)CC1	11*	-1%
c1ccc(-c2ccccc2-c2nc(-c3cccnc3)no2)cc1	>57	2%
Nc1nc(CSc2ccccn2)nc(Nc2ccccc2)n1	·	20µM*
CCn1c(SCC(=O)N2CCCC2)nc2c1c(=O)n(C)c(=O)n2C	>57	1%
Cc1ccc2nc(-c3cccc(-c4nc5ccc(C)cc5o4)n3)oc2c1	>57	1%
COc1ccc2c(c1)NC1(O)c3ccccc3C(=O)C21O (centres undefined)	>57	1%
